The campaign covered roughly 69,000 compounds. About 8,600 (12%) showed an effect of 50% or more. Many of the other results were omitted from the sample, so strong results are more common in it than they were.

For this assay, the system named is Plasmodium berghei. The experiment in a line: Screen against P. berghei liver stage (PbLuc), transformed with Luciferase, at 10uM. It is filed as functional, HepG2. As to conditions: tested at 10 uM.
As to `c1cnc(N2CCOCC3(CCCN(CC4CCOCC4)C3)C2)nc1` (stereo not given), the INHIBITION worked out at -4.88%.

For `COc1ccc(-c2nnc(SC(C)C(=O)NCC(C)C)[nH]2)c(OC)c1` (stereo not given), the INHIBITION turned out to be 64%. As for `O=C(Cn1ccnc1)N1C[C@@H]2CC[C@H](Oc3ccccc3)[C@@H]2C1`, the figure is 24.5%; as for `Cc1cc(CN(C)C(=O)NC2CCN(C3CC3)CC2)no1`, 3.75%; as for `COCCNC(=O)c1sc(Nc2ccc(Cl)cn2)nc1C`, 67.9%. `COc1ccc(C(=O)N(C)Cc2nnc3ccccn23)c(OC)c1OC`: the INHIBITION was -8.11%. As for `CN(CC1(CO)CC1)C(=O)C1CCC(=O)N(Cc2ccc(Cl)cc2)C1` (stereo not given), the figure is 70.4%; as for `CS(=O)(=O)N1CCO[C@@H]2CN(C(=O)c3ccnnc3)C[C@@H]2C1`, 17.6%. Turning to `CCn1ncnc1CN1CCc2[nH]cnc2C1Cc1ccccc1` (stereo not given), the INHIBITION was -56.1%. The result for `CCCN(CCOC)c1nc(C)nc2sccc12` reads 53.9%. As for `CCSCCNC(=O)Nc1cc(C(=O)N2CCOCC2)ccc1Cl`, the figure is 36.9%; as for `c1cncc(C2COC3(CCN(Cc4ccsc4)CC3)C2)c1` (stereo not given), 46.1%; as for `Cc1csc(CN2CC[C@H]3C[C@H](C)O[C@@H]3C2)n1`, 15.4%.

Regarding `CN1CCN(C(=O)c2n[nH]c3c2CN(C2CCOC2)CC3)CC1` (stereo not given), the INHIBITION came to 22.3%. Consider `CN(C(=O)CCNC(=O)NC1CCCCC1)c1ccccc1`, for which the INHIBITION worked out at 27.6%.

For the compound `CC(C)C(=O)N1Cc2ccccc2CC2(CCCCN2C)C1` (stereo not given), the INHIBITION is given as 53.2%.

On to `Cc1cc(C(=O)N(CC2CCCO2)c2ccncc2)c(C)o1` (stereo not given), for which the INHIBITION is given as 26.4%.

Regarding `CCC(CC)(CNC(=O)OC(C)(C)C)NC(=O)C1CCOCC1`, the INHIBITION amounted to -50.8%. Regarding `O=C(C1CCOCC1)N1CCC2(CCN(Cc3nccs3)CC2)CC1`, the INHIBITION was 18.3%.

For the compound `Nc1cc(CCCNC(=O)NC2CCCC2)nn1-c1ccccc1`, the INHIBITION was -26.2%. As for `Cn1cc(CN(CC2(O)CCNC2)C2CCCCC2)cn1` (stereo not given), the figure is 38.5%; as for `CCN(Cc1cccnc1)CC1CCCO1` (stereo not given), -0.113%; as for `COc1ccccc1CN(C)C(=O)C[S+]([O-])Cc1cc(C)on1` (stereo not given), 5.29%. As for `Cc1ccc2c(c1)c(CNC(=O)C1CCCN(CC(N)=O)C1)nn2C` (stereo not given), the figure is 10.5%; as for `Cc1cnc(N2CCC(OCCN3CCCCC3)C2)nc1C` (stereo not given), 54.5%. As for `CN1CCN(c2cc(CNC(=O)c3ccc(Cl)o3)ccn2)CC1`, the figure is 38.45%.

`O=C1CC2(CCN(CC3CC3)C2)CN1c1ccc2c(c1)OCO2` (stereo not given): the INHIBITION is 25%. As for `O=C(c1ccccc1F)N1CCCn2c(CN3CCCCC3)nnc2C1`, the figure is 18.3%; as for `O=C(Cn1nnc(-c2ccc(F)cc2)n1)N1CCOCC(O)C1` (stereo not given), 38.6%. As for `CN(Cc1cncnc1)[C@H]1CN(C(=O)c2ccc[nH]2)[C@@H]2CCCO[C@@H]21`, the figure is 58.4%.

The record behind these values is ChEMBL document CHEMBL4513216, “Probing the Open Global Health Chemical Diversity Library for Multistage-Active Starting Points for Next-Generation Antimalarials” (ACS Infect Dis, 2020).
